Where a chain is given by its changes, count along the chain named.
The sequences below were run against T1, VENTX (Homo sapiens, UniProt O95231 78-163, R121Q) (assay: PBM; 200 nM protein, PBS). Conditions: dsDNA, one strand shown.
T1 sequence: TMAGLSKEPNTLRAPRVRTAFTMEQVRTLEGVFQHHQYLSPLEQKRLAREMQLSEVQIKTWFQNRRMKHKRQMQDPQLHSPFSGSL

Row | Sequence | binding signal
1 | AATTAGCT | 11.7 upbm affinity estimate (log intensity, higher = more binding, comparable within an allelic series)
2 | CTAATTGC | 12.3 upbm affinity estimate (log intensity, higher = more binding, comparable within an allelic series)
3 | ACCAGCTG | 7.92 upbm affinity estimate (log intensity, higher = more binding, comparable within an allelic series)
4 | CGGGCTCC | 7.54 upbm affinity estimate (log intensity, higher = more binding, comparable within an allelic series)
5 | GCACTTAA | 10.2 upbm affinity estimate (log intensity, higher = more binding, comparable within an allelic series)

What follows are sequences tested against HOXA4 (Homo sapiens, UniProt Q00056 201-287, W262R) (assay: PBM; 200 nM protein, PBS). Conditions: dsDNA, one strand shown.
Chain of HOXA4 (Q00056 201-287 W262R): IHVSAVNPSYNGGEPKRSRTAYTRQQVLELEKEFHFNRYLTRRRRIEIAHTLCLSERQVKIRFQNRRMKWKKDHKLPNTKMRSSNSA

Row | Sequence | binding signal
6 | CTAATTGC | 10.4 upbm affinity estimate (log intensity, higher = more binding, comparable within an allelic series)
7 | CCGGAGCC | 9.74 upbm affinity estimate (log intensity, higher = more binding, comparable within an allelic series)
8 | CGGGCTCC | 9.62 upbm affinity estimate (log intensity, higher = more binding, comparable within an allelic series)

These sequences were tested against T2, VENTX (Homo sapiens, UniProt O95231 78-163) (assay: PBM; 200 nM protein, PBS). Conditions: dsDNA, one strand shown.
T2 sequence: T1 sequence with Q44R

Row | Sequence | binding signal
9 | CTAATTGC | 12.7 upbm affinity estimate (log intensity, higher = more binding, comparable within an allelic series)
10 | ACCAGCTG | 8.2 upbm affinity estimate (log intensity, higher = more binding, comparable within an allelic series)
11 | CGGGCTCC | 6.97 upbm affinity estimate (log intensity, higher = more binding, comparable within an allelic series)
12 | GCACTTAA | 10.9 upbm affinity estimate (log intensity, higher = more binding, comparable within an allelic series)

Each sequence was assayed against T3, NKX2-4 (Homo sapiens, UniProt Q9H2Z4 175-261, T231S) (assay: PBM; 200 nM protein, PBS). Conditions: dsDNA, one strand shown.
T3 sequence: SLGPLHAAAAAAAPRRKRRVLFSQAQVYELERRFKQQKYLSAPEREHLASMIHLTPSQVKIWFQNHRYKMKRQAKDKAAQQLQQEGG

Row | Sequence | binding signal
13 | AAGTGGAG | 12.7 upbm affinity estimate (log intensity, higher = more binding, comparable within an allelic series)
14 | CTTAAGTA | 12.9 upbm affinity estimate (log intensity, higher = more binding, comparable within an allelic series)
15 | CACTTTAA | 12.9 upbm affinity estimate (log intensity, higher = more binding, comparable within an allelic series)
16 | CACTTAAC | 12.9 upbm affinity estimate (log intensity, higher = more binding, comparable within an allelic series)
17 | GTACTTAA | 13.2 upbm affinity estimate (log intensity, higher = more binding, comparable within an allelic series)
18 | AATAAGTG | 12.8 upbm affinity estimate (log intensity, higher = more binding, comparable within an allelic series)
19 | ACCACTTA | 13.1 upbm affinity estimate (log intensity, higher = more binding, comparable within an allelic series)
20 | CACTTATA | 13 upbm affinity estimate (log intensity, higher = more binding, comparable within an allelic series)
21 | CCGGAGCC | 9.52 upbm affinity estimate (log intensity, higher = more binding, comparable within an allelic series)
22 | ACACTTAT | 12.9 upbm affinity estimate (log intensity, higher = more binding, comparable within an allelic series)
23 | CTACTTAA | 12.9 upbm affinity estimate (log intensity, higher = more binding, comparable within an allelic series)
24 | CCACTTTA | 13 upbm affinity estimate (log intensity, higher = more binding, comparable within an allelic series)
25 | ATCAAGTG | 13 upbm affinity estimate (log intensity, higher = more binding, comparable within an allelic series)
26 | CCAGGCCG | 9.57 upbm affinity estimate (log intensity, higher = more binding, comparable within an allelic series)
27 | ATAAGTAC | 13 upbm affinity estimate (log intensity, higher = more binding, comparable within an allelic series)
28 | AAGTACCT | 12.9 upbm affinity estimate (log intensity, higher = more binding, comparable within an allelic series)
29 | AAGCACTT | 12.9 upbm affinity estimate (log intensity, higher = more binding, comparable within an allelic series)
30 | GCACTTAA | 13 upbm affinity estimate (log intensity, higher = more binding, comparable within an allelic series)
31 | GCCACTTA | 13 upbm affinity estimate (log intensity, higher = more binding, comparable within an allelic series)

The sequences below were run against ALX4 (Homo sapiens, UniProt Q9H161 200-286) (assay: PBM; 200 nM protein, PBS). Conditions: dsDNA, one strand shown.
Chain of ALX4 (Homo sapiens, UniProt Q9H161 200-286) (Q9H161 200-286): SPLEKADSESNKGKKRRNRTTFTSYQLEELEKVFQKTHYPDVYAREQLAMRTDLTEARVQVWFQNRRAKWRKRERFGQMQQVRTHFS

Row | Sequence | binding signal
32 | AATTAGCT | 13.6 upbm affinity estimate (log intensity, higher = more binding, comparable within an allelic series)
33 | CCCGGCGG | 7.89 upbm affinity estimate (log intensity, higher = more binding, comparable within an allelic series)
34 | CTAATTGC | 13.6 upbm affinity estimate (log intensity, higher = more binding, comparable within an allelic series)
35 | CGGGCTCC | 7.48 upbm affinity estimate (log intensity, higher = more binding, comparable within an allelic series)

Each sequence was assayed against T4, PAX4 (Homo sapiens, UniProt O43316 9-242, R200K) (assay: PBM; 200 nM protein, PBS). Conditions: dsDNA, one strand shown.
T4 sequence: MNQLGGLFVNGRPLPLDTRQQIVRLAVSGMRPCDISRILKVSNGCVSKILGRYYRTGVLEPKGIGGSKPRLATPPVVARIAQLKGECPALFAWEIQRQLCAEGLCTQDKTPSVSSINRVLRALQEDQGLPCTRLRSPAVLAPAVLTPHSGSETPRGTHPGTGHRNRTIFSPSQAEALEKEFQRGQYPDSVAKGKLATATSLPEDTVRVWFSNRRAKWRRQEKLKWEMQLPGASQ

Row | Sequence | binding signal
36 | AATTAGCT | 11.7 upbm affinity estimate (log intensity, higher = more binding, comparable within an allelic series)
37 | ACGGCTGG | 9.35 upbm affinity estimate (log intensity, higher = more binding, comparable within an allelic series)
38 | ACCCGGGC | 9.17 upbm affinity estimate (log intensity, higher = more binding, comparable within an allelic series)
39 | CGGGCTCC | 8.72 upbm affinity estimate (log intensity, higher = more binding, comparable within an allelic series)

The sequences below were run against PRRX1 (Homo sapiens, UniProt P54821 80-166, F113S) (assay: PBM; 200 nM protein, PBS). Conditions: dsDNA, one strand shown.
Chain of PRRX1 (P54821 80-166 F113S): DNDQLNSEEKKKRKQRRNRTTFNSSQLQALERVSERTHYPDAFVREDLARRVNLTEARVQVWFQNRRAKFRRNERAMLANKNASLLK

Row | Sequence | binding signal
40 | AATTAGCT | 11.1 upbm affinity estimate (log intensity, higher = more binding, comparable within an allelic series)
41 | CACGCGTG | 9.36 upbm affinity estimate (log intensity, higher = more binding, comparable within an allelic series)
42 | ACGCGCAG | 9.07 upbm affinity estimate (log intensity, higher = more binding, comparable within an allelic series)
43 | CGGGCTCC | 8.95 upbm affinity estimate (log intensity, higher = more binding, comparable within an allelic series)

The sequences below were run against T5, VENTX (Homo sapiens, UniProt O95231 78-163, Y115F) (assay: PBM; 200 nM protein, PBS). Conditions: dsDNA, one strand shown.
T5 sequence: T1 sequence with Y38F, Q44R

Row | Sequence | binding signal
44 | AATTAGCT | 11.4 upbm affinity estimate (log intensity, higher = more binding, comparable within an allelic series)
45 | CTAATTGC | 12 upbm affinity estimate (log intensity, higher = more binding, comparable within an allelic series)
46 | ACCAGCTG | 8.14 upbm affinity estimate (log intensity, higher = more binding, comparable within an allelic series)
47 | CGGGCTCC | 7.32 upbm affinity estimate (log intensity, higher = more binding, comparable within an allelic series)
48 | GCACTTAA | 10.3 upbm affinity estimate (log intensity, higher = more binding, comparable within an allelic series)

Each sequence was assayed against T6, PAX4 (Homo sapiens, UniProt O43316 9-242) (assay: PBM; 200 nM protein, PBS). Conditions: dsDNA, one strand shown.
T6 sequence: T4 sequence with K192R

Row | Sequence | binding signal
49 | AATTAGCT | 12.2 upbm affinity estimate (log intensity, higher = more binding, comparable within an allelic series)
50 | ACGGCTGG | 9.44 upbm affinity estimate (log intensity, higher = more binding, comparable within an allelic series)
51 | ACCCGGGC | 9.14 upbm affinity estimate (log intensity, higher = more binding, comparable within an allelic series)
52 | CGGGCTCC | 8.72 upbm affinity estimate (log intensity, higher = more binding, comparable within an allelic series)

These sequences were tested against T7, NKX2-4 (Homo sapiens, UniProt Q9H2Z4 175-261) (assay: PBM; 200 nM protein, PBS). Conditions: dsDNA, one strand shown.
T7 sequence: T3 sequence with S57T

Row | Sequence | binding signal
53 | AAGTGGAG | 12.3 upbm affinity estimate (log intensity, higher = more binding, comparable within an allelic series)
54 | CTTAAGTA | 12.5 upbm affinity estimate (log intensity, higher = more binding, comparable within an allelic series)
55 | CACTTTAA | 12.3 upbm affinity estimate (log intensity, higher = more binding, comparable within an allelic series)
56 | CACTTAAC | 12.4 upbm affinity estimate (log intensity, higher = more binding, comparable within an allelic series)
57 | GTACTTAA | 12.6 upbm affinity estimate (log intensity, higher = more binding, comparable within an allelic series)
58 | AATAAGTG | 12.3 upbm affinity estimate (log intensity, higher = more binding, comparable within an allelic series)
59 | ACCACTTA | 12.6 upbm affinity estimate (log intensity, higher = more binding, comparable within an allelic series)
60 | CACTTATA | 12.5 upbm affinity estimate (log intensity, higher = more binding, comparable within an allelic series)
61 | CCGGAGCC | 9.71 upbm affinity estimate (log intensity, higher = more binding, comparable within an allelic series)
62 | ACACTTAT | 12.4 upbm affinity estimate (log intensity, higher = more binding, comparable within an allelic series)
63 | CTACTTAA | 12.4 upbm affinity estimate (log intensity, higher = more binding, comparable within an allelic series)
64 | CCACTTTA | 12.5 upbm affinity estimate (log intensity, higher = more binding, comparable within an allelic series)
65 | ATCAAGTG | 12.4 upbm affinity estimate (log intensity, higher = more binding, comparable within an allelic series)
66 | CCAGGCCG | 9.56 upbm affinity estimate (log intensity, higher = more binding, comparable within an allelic series)
67 | ATAAGTAC | 12.5 upbm affinity estimate (log intensity, higher = more binding, comparable within an allelic series)
68 | AAGTACCT | 12.4 upbm affinity estimate (log intensity, higher = more binding, comparable within an allelic series)
69 | AAGCACTT | 12.4 upbm affinity estimate (log intensity, higher = more binding, comparable within an allelic series)
70 | GCACTTAA | 12.5 upbm affinity estimate (log intensity, higher = more binding, comparable within an allelic series)
71 | GCCACTTA | 12.5 upbm affinity estimate (log intensity, higher = more binding, comparable within an allelic series)

These sequences were tested against HOXB6 (Homo sapiens, UniProt P17509 132-218, K202E) (assay: PBM; 200 nM protein, PBS). Conditions: dsDNA, one strand shown.
Chain of HOXB6 (P17509 132-218 K202E): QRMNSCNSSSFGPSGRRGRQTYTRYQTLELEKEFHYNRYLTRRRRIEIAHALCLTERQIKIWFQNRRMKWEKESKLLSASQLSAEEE

Row | Sequence | binding signal
72 | ACGGCGGC | 8.91 upbm affinity estimate (log intensity, higher = more binding, comparable within an allelic series)
73 | CTAATTGC | 9.81 upbm affinity estimate (log intensity, higher = more binding, comparable within an allelic series)
74 | CGGACCCG | 8.97 upbm affinity estimate (log intensity, higher = more binding, comparable within an allelic series)
75 | CCGGAGCC | 8.96 upbm affinity estimate (log intensity, higher = more binding, comparable within an allelic series)
76 | CGGGCTCC | 8.71 upbm affinity estimate (log intensity, higher = more binding, comparable within an allelic series)
77 | GCACTTAA | 9.75 upbm affinity estimate (log intensity, higher = more binding, comparable within an allelic series)

Each sequence was assayed against ALX4 (Homo sapiens, UniProt Q9H161 200-286, Q225E) (assay: PBM; 200 nM protein, PBS). Conditions: dsDNA, one strand shown.
Chain of ALX4 (Homo sapiens, UniProt Q9H161 200-286, Q225E) (Q9H161 200-286 Q225E): as the sequence (Q9H161 200-286) above, with Q26E counted along it

Row | Sequence | binding signal
78 | AATTAGCT | 12.7 upbm affinity estimate (log intensity, higher = more binding, comparable within an allelic series)
79 | CCCGGCGG | 8.11 upbm affinity estimate (log intensity, higher = more binding, comparable within an allelic series)
80 | CTAATTGC | 12.8 upbm affinity estimate (log intensity, higher = more binding, comparable within an allelic series)
81 | CGGGCTCC | 7.51 upbm affinity estimate (log intensity, higher = more binding, comparable within an allelic series)

Reference: article PMC11006913
